Screening results from PubChem BioAssay.
Most compounds without a hit are left out; they make up all but 4.8% or so of the library.
DAX1 inh-1 = NR0B1 (DAX1) inhibition; P51843; HEK293 Gal4-DAX1 luciferase reporter, luminescence; inhibition, % at 6.75 µM; 340,000 compounds, 0.99% hits; AID 504766;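 active = inhibition above the mean over all tested compounds plus 3 SD, cut at about 4.2% in these data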;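 note: 0% = DAX1-transfected cells with DMSO and 100% = empty-vector control cells with DMSO; inhibition shows as a rise in luminescence from relieved DAX1 repression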
hcDAF12 agonist = activators of H. contortus DAF-12 nuclear receptor. 370,000 compounds, 1.4% hits. HEK293 hcDAF-12 lit1-tk-luc reporter, luminescence; 0% DMSO, 100% Δ7-dafachronic acid. activation, % at 6.8 µM;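 active = activation above the mean of all tested compounds plus 3 SD, cut at about 5.5% in these data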;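 note: 100% = response to 3 µM Δ7-dafachronic acid high control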
DAX1 inh-2 = inhibitors of DAX1 repression of SF-1 activated StAR promoter; HEK293T StAR-luciferase reporter, SF-1/DAX-1 repression relief; inhibition, % at 6.8 µM; 370,000 compounds, 1.1% hits; AID 652010;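 active = inhibition above the mean over all tested compounds plus 3 SD, cut at about 3.6% in these data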;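 note: 0% = DAX-1 cells with DMSO and 100% = cells lacking DAX-1 with DMSO; higher inhibition means more luminescence from relief of DAX-1 repression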
SMARCA2 activ = SMARCA2 function activation, primary screen | AID 652017 | activation, % at 9.1 µM | MG213 cells, MMTV-luciferase reporter, dexamethasone, overnight | 370,000 compounds, 1% hits; in the data active = activation above about 7.8%;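 note: 0% = vehicle wells and 100% = reference activator wells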
hgDAF-12 ag = agonists of H. glycines DAF-12 nuclear receptor; HEK293 GAL4-hgDAF12 UAS-luciferase reporter, agonist luminescence; normalized to butyrate control; activation, % at 6.8 µM; 370,000 compounds, 1.8% hits; AID 687014;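 active = activation above a cutoff set at the mean of all screened compounds plus 3 SD, cut at about 10% in these data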;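 note: 0% = DMSO wells and 100% = sodium butyrate wells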
ssDAF12 agonist = activates DAF-12 receptor from parasite S. stercoralis; 370,000 compounds, 1% hits; AID 652126; HEK293 ssDAF-12/GRIP1 lit1-tk-luc reporter, luminescence; % of 3 µM dafachronic acid response; activation, % at 6.8 µM;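 active = activation above the mean over all tested compounds plus 3 SD, cut at about 0.9% in these data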;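 note: 0% = DMSO-only wells and 100% = 3 µM delta7-dafachronic acid wells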
DAX1 inh confirm = confirmation of human DAX1 (NR0B1) inhibitors | shares compounds with DAX1 inh-2 | HEK293T StAR-promoter luciferase reporter, SF-1/DAX-1 repression | inhibition, % at 6.8 µM | 2,400 compounds, 87% hits | AID 652134;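 active = inhibition above the average of every tested compound plus 3 SD, cut at about 3.8% in these data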;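 note: 0% = DAX-1 cells with DMSO and 100% = no DAX-1 control cells with DMSO; active compounds raise luminescence by relieving repression of the StAR reporter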
Target sequence (P51843 whole entry, looked up): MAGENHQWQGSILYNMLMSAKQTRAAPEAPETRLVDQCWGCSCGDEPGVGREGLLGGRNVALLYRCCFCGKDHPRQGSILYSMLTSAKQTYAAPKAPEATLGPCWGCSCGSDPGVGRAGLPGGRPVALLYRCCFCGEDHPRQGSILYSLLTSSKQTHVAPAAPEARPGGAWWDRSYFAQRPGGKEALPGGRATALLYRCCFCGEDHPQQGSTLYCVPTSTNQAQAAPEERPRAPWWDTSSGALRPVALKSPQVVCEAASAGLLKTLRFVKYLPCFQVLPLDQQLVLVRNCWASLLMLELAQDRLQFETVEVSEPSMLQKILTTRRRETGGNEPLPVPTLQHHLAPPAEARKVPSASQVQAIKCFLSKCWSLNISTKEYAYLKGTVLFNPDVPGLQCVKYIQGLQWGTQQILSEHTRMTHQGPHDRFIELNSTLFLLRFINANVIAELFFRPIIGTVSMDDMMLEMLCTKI
SF1 mutant ctr = nonselective inhibitor or artifact in SF-1 mutant DAX1 counter-screen; shares compounds with DAX1 inh-2; HEK293 StAR-luciferase, SF-1 AF2 mutant, luminescence; inhibition, % at 6.8 µM; 2,400 compounds, 78% hits; AID 652136;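 active = inhibition above the mean of all tested compounds plus 3 SD, cut at about 3% in these data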;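 note: 0% = DAX-1 transfected cells with DMSO and 100% = cells without DAX-1 with DMSO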
* = called active by the depositor; nt = no result given.

SMILES	DAX1 inh-1	hcDAF12 agonist	DAX1 inh-2	SMARCA2 activ	hgDAF-12 ag	ssDAF12 agonist	DAX1 inh confirm	SF1 mutant ctr
CCc1ccc(C(=O)Nc2nc(C)cs2)s1	-1.3	3.7	15.6*	3.7	11.4*	0.2	9.9*	6.1*
CCC12CN(C(=O)c3ccc([N+](=O)[O-])cc3)CC(CC)(CN(C(=O)c3ccc([N+](=O)[O-])cc3)C1)C2=O	nt	-1.0	-0.8	1.4	-2.8	-1.3	nt	nt
CCCNC(=O)CNC(=S)N(Cc1ccccc1F)C1CCCCC1	-0.7	0.3	-1.5	-2.8	-0.2	-2.2	nt	nt
O=C(Nc1ccc2c(c1)CCC2)Nc1ccc(F)cc1F	1.6	1.8	5.5*	0.6	11.0*	-0.3	9.9*	6.9*
O=C(CSc1nccn(-c2cccc(F)c2)c1=O)Nc1ccc(Cl)cc1F	1.1	-1.6	0.5	2.1	3.0	-1.4	nt	nt
Cc1ccc(NC(=O)N2CCCCCC2)cc1C	2.0	3.0	5.9*	3.8	4.6	0.3	8.1*	5.4*
COc1ccc(NC(=S)NC(=O)c2ccccc2)cn1	1.2	1.5	4.6*	4.7	13.2*	-0.3	3.5	4.3*
O=C(NCc1ccccc1)c1c[nH]c2cc3c(cc2c1=O)OCCO3	1.6	2.7	1.1	0.1	7.8	-1.2	nt	nt
COc1ccc(S(=O)(=O)n2ccc(-c3cnc(-c4ccccc4)s3)n2)cc1	0.6	-1.8	0.3	-4.2	3.5	-1.0	nt	nt
O=C(N/N=C/c1ccsc1)c1ccccn1	5.0*	6.3*	5.7*	2.0	13.2*	0.6	4.7*	2.7
CCOc1ccc2nc(N/C(N)=N/C(=S)Nc3ccc(C)c(C)c3)nc(C)c2c1	-0.7	-1.3	-0.3	0.3	1.8	-0.5	nt	nt
CCCN1CCN(C(=O)c2nn(-c3ccc(OC)cc3)c(=O)c3c2c2ccccc2n3C)CC1	-1.0	2.4	0.3	0.5	1.1	-1.0	nt	nt
COc1ccc(N=C(C)C2=C(O)c3ccccc3C2=O)cc1	1.0	4.0	5.0*	3.4	11.6*	0.6	19.2*	5.9*
CCCN1CCc2c(sc(NC(=O)CCS(=O)(=O)c3ccccc3)c2C(=O)OC)C1	0.7	1.1	7.3*	0.0	0.1	-0.1	7.9*	4.7*
O=C1NCC(c2ccccc2)C1C(=O)N/N=C\c1ccc(-c2ccc(Cl)c(Cl)c2)o1 (configuration not stated)	-0.2	-0.1	1.2	-0.1	0.2	-1.6	nt	nt
C=CCSC1=C(C#N)C(c2ccccc2C)CC(=O)N1 (configuration not stated)	0.2	-1.1	0.1	4.9	3.4	-1.1	nt	nt
Cc1ccc(F)cc1NC(=O)COC(=O)c1ccc2ncsc2c1	-0.4	0.6	4.7*	-1.1	3.3	-0.1	3.6	0.5
N#Cc1ccccc1S(=O)(=O)N1CCC(C(=O)NCc2ccccc2CN2CCCC2)CC1	0.0	-0.7	5.4*	-1.4	-0.1	-0.5	1.9	-0.9
COC(=O)CCC(=O)OC1(C)C(=O)C=C2C=C(C3CC3)N(CCc3ccccn3)C=C2C1=O (configuration not stated)	1.4	-0.7	0.4	0.6	0.3	-1.1	nt	nt
CC(C)(C)c1ccc(C(=O)NCC(=O)N2CCCC2)cc1	0.1	2.0	0.6	-1.1	2.3	-1.1	nt	nt
Cc1ccc(NC(=O)Nc2ccc3c(c2)CCC3)cc1	1.4	1.6	5.5*	1.9	7.1	-1.0	5.3*	4.6*
COc1ccccc1Cc1c(C(C)(C)C)nc2cc(C)c(Br)c(C)n12	nt	-0.2	-0.1	2.5	5.2	-1.1	nt	nt
CCN(CC(=O)Nc1ccc2c(c1)OCCO2)C(=O)c1ccc(Cl)cc1Cl	1.3	3.0	6.0*	3.4	10.9*	0.0	7.5*	5.9*
O=C(NNC(=S)Nc1ccc(Cl)cc1)c1ccccc1	0.6	5.5	4.5*	1.7	8.1	0.1	7.1*	4.2*
COc1cccc(-n2c(SCC(=O)NCC3CCCO3)nc3c([nH]c4ccccc43)c2=O)c1 (configuration not stated)	-0.5	4.2	1.0	-2.9	-3.0	-0.6	nt	nt
SMILES	DAX1 inh-1	hcDAF12 agonist	DAX1 inh-2	SMARCA2 activ	hgDAF-12 ag	ssDAF12 agonist	DAX1 inh confirm	SF1 mutant ctr
COc1cccc(/C=C/c2n[nH]c(=O)c(C#N)c2C)c1	-1.7	1.7	-0.3	-2.0	1.1	-1.2	nt	nt
CC1C(=O)Nc2ccccc2N1C(=O)c1ccc(O)cc1 (configuration not stated)	1.4	-3.2	0.0	-0.3	0.7	-0.9	nt	nt
CC1=C(C(=O)N(C(C)C)C(C)C)CC(CC(=O)NCCCN(C)C)C(=O)N1Cc1ccccc1 (configuration not stated)	nt	-0.9	1.1	-4.5	0.7	-0.9	nt	nt
CC(=O)N(C)c1ccc(N=C2C(=O)Nc3ccccc32)cc1	-0.3	nt	nt	nt	nt	nt	nt	nt
O=C(CC1SC(N2CCCCC2)=NC1=O)Nc1cccc(C(=O)Nc2ncccc2O)c1 (configuration not stated)	0.8	2.7	7.9*	-2.5	10.7*	-0.2	9.7*	9.1*
CCCCN(C)CCNC(=O)CN1C(=O)CSc2ccc(S(=O)(=O)N3CCCC3)cc21	1.0	-0.2	7.2*	1.2	1.8	-0.7	3.3	0.6
